TDP1 inh – qHTS Assay for Inhibitors of Tyrosyl-DNA Phosphodiesterase (TDP1) | Tyrosyl-DNA phosphodiesterase 1 (Homo sapiens), Q9NUW8 | recombinant TDP1, AlphaScreen DNA substrate cleavage | Potency, µM (doses to about 130 µM), for inactives: top-dose activity change, negative = inhibition, hits mostly inhibitors | 0.28% of 350,000 active; further: potency means the concentration at half of the fitted maximal effect; on the % scale 0 is the no-effect control and ±100 the full control effect; nearly all actives have a fitted effect of over 40% in size
Target sequence (Q9NUW8 whole entry, looked up): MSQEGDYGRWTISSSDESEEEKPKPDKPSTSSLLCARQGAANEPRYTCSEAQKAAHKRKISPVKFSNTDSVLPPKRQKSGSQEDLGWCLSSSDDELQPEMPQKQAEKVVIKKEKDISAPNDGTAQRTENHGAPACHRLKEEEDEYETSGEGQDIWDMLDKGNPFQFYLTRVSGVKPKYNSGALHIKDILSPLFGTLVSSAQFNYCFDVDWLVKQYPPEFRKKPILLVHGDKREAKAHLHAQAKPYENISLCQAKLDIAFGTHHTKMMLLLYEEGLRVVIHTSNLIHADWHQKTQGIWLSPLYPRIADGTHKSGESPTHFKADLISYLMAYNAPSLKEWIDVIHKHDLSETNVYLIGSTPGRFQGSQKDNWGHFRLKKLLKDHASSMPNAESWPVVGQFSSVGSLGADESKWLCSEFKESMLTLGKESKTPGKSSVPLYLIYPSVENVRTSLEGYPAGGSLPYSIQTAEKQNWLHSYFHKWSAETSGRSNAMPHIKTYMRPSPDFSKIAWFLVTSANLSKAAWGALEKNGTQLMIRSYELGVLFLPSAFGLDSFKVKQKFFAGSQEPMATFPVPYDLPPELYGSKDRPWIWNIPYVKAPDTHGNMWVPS
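Steps: enzyme plus compound, 15 min RT; add biotin/phosphotyrosine-FITC oligonucleotide (15 nM final), react 5 min; add donor/acceptor beads (10 ug/ml final), 10 min; read AlphaScreen. Tdp1 at 1 nM final.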
DT40 TDP1 no CPT – qHTS for Inhibitors of human tyrosyl-DNA phosphodiesterase 1 (TDP1): qHTS in cells in absence of CPT. DT40 Tdp1-/- hTDP1 cells, no CPT, ATP luminescence, 48 h. Potency, µM (series often up to 46.2 µM), without a hit: at the top dose activity change, negative = growth inhibition, hits mostly inhibitors. 15% of 420,000 active. AID 686978, 2013; further: potency means the concentration at half of the fitted maximal effect; on the % scale 0 is the no-effect control and ±100 the full control effect; nearly all actives have a fitted effect of over 55% in size
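Compound effects on proliferation are scored in DT40 Tdp1-/-;hTDP1 cells in the absence of CPT. ATP levels (CellTiter-Glo luminescence) are recorded after a ≥48 hr, 37 °C incubation.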
TDP1 cell CPT – qHTS for Inhibitors of human tyrosyl-DNA phosphodiesterase 1 (TDP1): qHTS in cells in presence of CPT; Potency, µM (highest dose often 46.2 µM), for inactives: at the top dose activity change, negative = growth inhibition, actives largely listed as inhibitors; chicken DT40 Tdp1-/-;hTDP1 cells + 20 nM CPT, ATP luminescence, 48 h; 12% of 420,000 active; AID 686979, 2013; further: potency means the concentration at half of the fitted maximal effect; on the % scale 0 is the no-effect control and ±100 the full control effect; nearly all actives have a fitted effect of over 55% in size
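Chicken DT40 Tdp1-/- cells complemented with human TDP1, 400 cells/well, exposed to compounds plus 20 nM camptothecin for at least 48 h at 37 C; viability read as ATP content by CellTiter-Glo luminescence.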
IL1B secr inh – qHTS for Inhibitors of Inflammasome Signaling: IL-1-beta AlphaLISA Primary Screen. 4.7% of 360,000 active. activity change, % at 57.5 µM. THP-1 LPS/ATP IL-1B secretion, AlphaLISA, 16 h; stronger effect = lower value; in the data active means activity change below about -50%; inconclusive means mostly about -30% to -49%; further: on the % scale 0 is the no-effect control and ±100 the full control effect
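Secreted IL-1B measured by AlphaLISA bead assay after 16 h compound exposure of THP-1 cells; compounds (final up to 57.5 uM) added 1 h before LPS (250 ng/mL) and ATP (1.25 mM) stimulation; lower signal means less secretion.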
HepG2 viability – qHTS for Inhibitors of TGF-b: Cytotox Counterscreen | 0.76% of 410,000 active | Potency, µM (highest dose often 46.1 µM), for the others: at the top dose activity change, negative = cytotoxicity, usual class: cytotoxic | HepG2 CAGA-GFP viability, ATP luminescence, 18 h; further: potency means the concentration at half of the fitted maximal effect
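CellTiter-Glo luminescence gave cytotoxicity after 18 hours at 37 degrees C. The cells were HepG2 CAGA-GFP in 1% FBS DMEM, stimulated with 500 pg/mL TGF-beta after compound addition. %Activity was normalised to no-cell wells (complete cell-killing) and DMSO (no toxicity), and curves were fitted and classified.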
TGFb SMAD3 inh – qHTS for Inhibitors of TGF-b; HepG2 CAGA-GFP TGF-b/SMAD3 reporter, GFP fluorescence, 18 h; TGF-beta stimulated, 500 pg/mL final; Potency, µM (titrated, usually from 46.1 µM), inactives show at the highest dose activity, negative = inhibition, most hits filed as inhibitors; 1.2% of 410,000 active; AID 588855, 2011; further: potency means the concentration at half of the fitted maximal effect; on the % scale 0 is the no-effect control and ±100 the full control effect; nearly all actives have a fitted effect of over 65% in size
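HEPG2 CAGA-GFP reporter cells (1000/well, DMEM with 1% FBS) received compounds, then recombinant TGF-beta at 500 pg/mL final for 18 hours at 37 degrees C. Per-cell GFP summed per well was normalised to unstimulated and stimulated DMSO controls before curve fitting.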
Numbers without * were called inactive; i = inactive; ? = inconclusive; nt = no result shown; ! = not active in a repeat; [ ] = remark or other dose. The list is not random: actives were taken first. Their share in the collection is about 18%. Unless noted, the call rests on the fitted dose curve; in most records, active means well fitted curve in the direction sought with a large enough effect; inconclusive means small, poorly fitted or top-dose-only effect, or another doubt; inactive means no such curve, though single readings can be large; an effect the other way counts as inactive or inconclusive.

SMILES	TDP1 inh	DT40 TDP1 no CPT	TDP1 cell CPT	IL1B secr inh	HepG2 viability	TGFb SMAD3 inh
CCOC(=O)C1=C(CS(=O)(=O)c2ccc(C)cc2)NC(=O)NC1c1ccc(C(C)C)cc1 (configuration not stated)	4%	12µM*	18µM*	nt	-58%	?
O=C(NCCCN1CCN(c2cccc(Cl)c2)CC1)Nc1ccccc1C(F)(F)F	-2%	?	15µM*	nt	-62%	?
O=C(CSCc1ccc(F)cc1)N1CCc2c([nH]c3ccccc23)C1c1ccc(F)cc1 (configuration not stated)	5%	18µM*	18µM*	nt	-42%	?
O=C(O)c1ccc(NC(=O)c2cn(-c3ccccc3)nc2-c2cccc(Cl)c2)cc1	nt	3.7µM*	?	21	-24%	-2%
NS(=O)(=O)c1ccc(N/N=C/c2cn(-c3ccccc3)nc2-c2ccccc2)c([N+](=O)[O-])c1	0%	12µM*	4.1µM*	-78*	6.3µM*	5.6µM*
C1CCN(CCC2CCCCN2)CC1 (configuration not stated)	nt	2%	4%	-8	0%	-3%
CCSc1nc(-c2ccc(OC)cc2)cc(-c2ccccc2)c1C#N	?	23µM*	?	0	3%	?
O=C(NCCc1ccc(Cl)cc1)C1CCCN(c2ncnc3c2nc2n3CCCCC2)C1 (configuration not stated)	5%	?	?	42	1%	2%
CC1(C)Oc2ccc3ccc(=O)oc3c2/C(=C/NNC(N)=S)C1=O	nt	?	6%	10	7%	-19%
O=S(=O)(Nc1nc2n(n1)C(c1ccc(F)cc1)C=C(c1ccccc1)N2)c1ccccc1 (configuration not stated)	3%	21µM*	?	nt	-46%	-18%
COc1ccc(N(CC(C)C)S(=O)(=O)c2nnc(NC(=O)c3ccco3)s2)cc1	4%	21µM*!	?	-2	-5%	2%
CCOc1ccc(CN(C)CC(O)COC(c2ccc(OC)cc2)c2ccc(OC)cc2)cc1 (configuration not stated)	nt	18µM*	?	-59*	-184%	?
COc1ccc(C(O)c2ncc(-c3ccccc3Cl)[nH]2)cc1F (configuration not stated)	nt	-26%	?	?	-22%	4%
CCOc1ccc(CCNC(=O)Cn2ccc3cc(S(=O)(=O)N4CCCC4)ccc32)cc1	4%	?	?	23	-18%	-20%
CCC(Oc1ccc(Cl)cc1)C(=O)N1CC(=O)Nc2ccccc21 (configuration not stated)	0%	?	?	0	-5%	-50%
CN(CC(=O)Nc1ccc(Cl)c(C(F)(F)F)c1)C(=O)c1cc(=O)[nH]c2ccccc12	-11%	?	?	?	-29%	-3%
COc1ccc(CN2CCC(C(=O)Nc3ccc(Oc4cccnc4)cc3)CC2)cc1	5%	-11%	?	i	-30%	0%
CCC(Sc1nc2ncccc2[nH]1)C(=O)Nc1ccccc1F (configuration not stated)	6%	?	-24%	nt	-26%	-25%
CC1=NN(C(=O)COc2ccccc2)C(O)(c2ccccc2)C1 (configuration not stated)	3%	?	5.8µM*	13	8%	0%
O=[N+]([O-])c1ccccc1N(S(=O)(=O)c1ccccc1)S(=O)(=O)c1ccccc1	nt	?	?	12	-16%	7%
O=C(NCc1ccco1)C1CCCN1C(=O)Nc1cccc(Cl)c1 (configuration not stated)	-2%	9%	-7%	12	-8%	-11%
Cn1c(=O)[nH]c(=O)c2c1nc1n(CCO)c(-c3ccccc3)cn21	-5%[12.3 µM]	-25%	0%	nt	2%	3%
Cc1nc(SCC(=O)Nc2ccccc2C(F)(F)F)c(C#N)c(C)c1CC(=O)c1ccc(Br)cc1	3%	nt	nt	nt	nt	nt
Cc1c(C(=O)N(C)C2CCCCC2)sc2ncnc(N3CCN(c4ccccc4F)CC3)c12	5%	18µM*	18µM*	0	-11%	?
Cc1c2n(c3ccccc13)CCN(C)C2	3%	-3%	-4%	21	-23%	0%
SMILES	TDP1 inh	DT40 TDP1 no CPT	TDP1 cell CPT	IL1B secr inh	HepG2 viability	TGFb SMAD3 inh
CCn1c(=O)cc(OCC(=O)Nc2cc(OC)c(OC)c(OC)c2)c2ccccc21	0%	?	15µM*	nt	-24%	1%
Cc1cn2c(=O)cc(COC(=O)c3ccc(NC(=O)c4ccc(C(C)(C)C)cc4)cc3)nc2s1	4%	?	-4%	nt	8%	6%
N#CCCn1cc(/C=N/NC(N)=S)c(-c2ccccc2)n1	0%	?	?	7	-24%	-19%
CCN(C(=O)Cn1c(C(=O)OC)cc2sccc21)c1cccc(C)c1	1%	?	23µM*	nt	-27%	-15%
O=C(NCc1ccc(Cl)c(Cl)c1)c1cc(C2CCCCN2C(=O)c2cccs2)on1 (configuration not stated)	nt	21µM*	15µM*	-19	-10%	-19%
O=c1c2ccccc2sn1-c1ccccc1F	nt	2.9µM*	2.6µM*	-107*	-87%	?

Screens as filed in PubChem.
